Among all 390,000 compounds or so, about 4,000 (1%) were called active. A call without a number means that no potency is given here. Roughly 7% stayed inconclusive and do not appear here. Calls follow the shape of the dose curve; as a rule, active = well fitted inhibition curve with a large enough effect; inconclusive = small, poorly fitted or top-dose-only effect, or another doubt; inactive = no such curve, though single readings can be large or run the other way. The full list was thinned out, with actives kept by preference.
target: DNA polymerase iota (Homo sapiens) (UniProt Q9UNA4); assay: qHTS for Inhibitors of Polymerase Iota; conditions: Pol iota fluorescent replication assay, 10 min; series mostly up to 115 µM
Outline: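 Fluorescent replication assay read twice, at 0 min and 10 min after adding 50 nM (final) substrate. Enzyme (10 nM) and compounds were first incubated 15 min at room temperature; enzyme-free buffer wells were negative controls.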
Potency is read from the fitted curve at half-maximal effect.

Sequence of DNA polymerase iota (Homo sapiens) (Q9UNA4 whole entry, looked up): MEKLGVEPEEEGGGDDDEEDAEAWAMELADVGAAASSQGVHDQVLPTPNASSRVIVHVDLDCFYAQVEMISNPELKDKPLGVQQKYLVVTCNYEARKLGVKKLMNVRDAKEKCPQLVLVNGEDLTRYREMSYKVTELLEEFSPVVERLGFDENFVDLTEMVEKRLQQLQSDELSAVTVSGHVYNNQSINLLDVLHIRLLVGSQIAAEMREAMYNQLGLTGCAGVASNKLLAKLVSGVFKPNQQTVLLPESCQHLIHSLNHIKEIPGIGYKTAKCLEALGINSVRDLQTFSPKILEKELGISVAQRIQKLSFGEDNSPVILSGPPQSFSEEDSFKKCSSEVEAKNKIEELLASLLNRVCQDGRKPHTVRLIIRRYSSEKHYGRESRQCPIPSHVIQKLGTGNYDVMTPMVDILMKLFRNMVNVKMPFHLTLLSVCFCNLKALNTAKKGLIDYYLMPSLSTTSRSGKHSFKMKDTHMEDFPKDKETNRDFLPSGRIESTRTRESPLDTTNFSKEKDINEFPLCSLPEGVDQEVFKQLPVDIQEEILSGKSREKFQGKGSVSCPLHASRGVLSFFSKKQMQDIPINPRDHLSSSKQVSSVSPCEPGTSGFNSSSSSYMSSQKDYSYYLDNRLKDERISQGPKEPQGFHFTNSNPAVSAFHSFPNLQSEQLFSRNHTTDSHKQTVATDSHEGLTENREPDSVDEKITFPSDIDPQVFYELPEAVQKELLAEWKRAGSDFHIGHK

Structure (SMILES)	Potency
CC(C)(C)OC(=O)N1CCC(c2c(C(=O)NCCc3ccsc3)cnn2-c2ccc(F)cc2F)CC1	inactive
Oc1cc(O)c2c(c1)OC(c1ccc(O)c(O)c1)C(O)C2 (stereo unspecified)	79.4 µM (active)
COc1ccccc1-n1c(-c2cc(-c3ccco3)[nH]n2)n[nH]c1=S	8.91 µM (active)
CCOc1ccccc1-c1cc(C(=O)N2CCOCC2)c2ccccc2n1	inactive
COc1cccc(CNC(=O)c2ccc3c(c2)sc2nc(-c4cccc(OC)c4)cn23)c1	inactive
CN1CCN(/N=C2/C(=O)Nc3ccc([N+](=O)[O-])cc32)CC1	inactive
Cc1c(C)n(Cc2ccc(Cl)cc2)c2ccc(C(=O)NCCc3ccc(S(N)(=O)=O)cc3)cc12	inactive
COc1cccc2c1cc1c(=O)n(CC(=O)N3CCN(c4ccccc4)CC3)nc(C)n12	inactive
O=C(Nc1ccccc1Cl)N1CCC(CN2CCCC2)CC1	inactive
CCc1nn(CC(=O)N2CCN(CC)CC2)c(=O)c2cccn12	inactive
Cc1cccc(C(=O)Nc2ccc(S(=O)(=O)N3CCCCC3c3cccnc3)cc2)c1 (stereo unspecified)	inactive
CCOC(=O)c1ccc(NC(=O)c2csc3c2CCCCC3)cc1	inactive
CN(C)S(=O)(=O)c1cccc(-c2nn(-c3ccccc3)cc2/C=C2\SC(=S)N(CC(=O)O)C2=O)c1	31.6 µM (active)
Cc1cccc(-c2nnc(SC(C)C(=O)Nc3ccccc3)n2C)c1 (stereo unspecified)	inactive
COc1ccc(Cl)cc1NC(=O)CCC(=O)c1ccc(C)cc1	inactive
CC1CCN(c2ccc([N+](=O)[O-])cc2C(N)=O)CC1	inactive
CCc1c(C)sc(NC(=O)C2c3ccccc3Oc3ccccc32)c1C(=O)OC(C)C	inactive
Cn1c(=O)c2c(nc(SCC(=O)Nc3ccc(F)cc3)n2Cc2ccccc2)n(C)c1=O	inactive
O=c1[nH]n(-c2ccc([N+](=O)[O-])cc2)c(=O)c2ccccc12	10 µM (active)
COC(=O)COc1ccc2c(c1C)O/C(=C\c1ccco1)C2=O	89.1 µM (active)
CCc1ccc(CNC(=O)c2cc3c(=O)n(CC)c4ccccc4c3s2)cc1	inactive
O=c1[nH]n2c(=O)c3c([nH]c2c1N=Nc1ccccc1)CCC3	50.1 µM (active)
Cc1nn(C)c2c1c(C(F)(F)F)cc(=O)n2C(C)C(=O)NCc1ccc(Cl)cc1 (stereo unspecified)	inactive
CCN(CC)C(=O)CSc1nc2ccsc2c(=O)n1Cc1ccccc1Cl	inactive
CON(C)S(=O)(=O)c1ccc2c(c1)NC(=O)C1CCCN21 (stereo unspecified)	22.4 µM (active)
Cc1cc(C)cc(NS(=O)(=O)c2ccc3[nH]cc(C(=O)N4CCCCC4)c(=O)c3c2)c1	inactive

Structure (SMILES)	Potency
CCN(CCCNC(=O)c1cc(Nc2ccc(OC)cc2)nc2ccccc12)c1cccc(C)c1	inactive
C=CCOc1c(Br)cc(/C=N\n2nnnc2N)cc1OC	inactive
CCCc1cc(=O)oc2c(C)c(OCC(=O)NCc3ccccn3)ccc12	inactive
COc1ccc2[nH]c(=O)c(CNc3ccc(C)c(C)c3)cc2c1	inactive
COc1ccc(Cl)cc1S(=O)(=O)N1CCN(CC(=O)C(C)(C)C)CC1	inactive
Cc1ccnc(-n2sc3ccccc3c2=O)n1	25.1 µM (active)
CC(C)(C)OC(=O)N1CCC(c2c(C(=O)NCc3ccccn3)cnn2-c2ccc(F)cc2)CC1	inactive
CC1(C)CC(=O)C(N=Nc2ccc(S(=O)(=O)N3CCCCCC3)cc2)=C(O)C1	inactive
CCOc1ccccc1CNC(=O)Nc1cn(CC(C)C)c(=O)c2ccccc12	39.8 µM (active)
COc1ccc(CNC(=O)Cc2coc3ccc(C(C)C)cc23)cc1	inactive
CCOC(=O)C1CCC(CN(Cc2ccc(OC)cc2)S(=O)(=O)c2ccc(F)c(C(=O)Nc3cc(C)ccc3C)c2)CC1 (stereo unspecified)	inactive
Cc1ccc(C)c(NC(=S)NNC(=S)Nc2ccc(C(C)C)cc2)c1	inactive
O=C(c1cc(-c2ccc(Cl)s2)nc2ccccc12)N1CCOCC1	inactive
CCc1ccc(NC(=O)c2sc3nc4c(cc3c2N)CN(CC)CC4)cc1	inactive
Cc1cc(=O)n2[nH]c(-c3sccc3-n3c(C)ccc3C)cc2n1	20 µM (active)
COc1ccc(CCC(=O)OCC(=O)Nc2ccc(C)c(S(=O)(=O)N(C)C)c2)cc1	89.1 µM (active)
C=CCc1cccc(/C=N/NC(=O)COc2ccc(-n3cnnn3)cc2)c1O	inactive
COc1cccc(NC(=O)c2ccc3nc(CCc4ccccc4)oc3c2)c1	inactive
CC(=O)c1cc(C#N)c(SCC(=O)Nc2nccs2)nc1C	inactive
NNc1cccc(C=Cc2ccccc2)cc1=O	25.1 µM (active)
CCN(CC)c1cc(NC2CCCCC2)c2c3c(onc13)-c1ccccc1C2=O	inactive
Cc1nn2c3cc(N4CCOCC4)ccc3nc2c2ccccc12	inactive
O=C(Nc1ccccc1Cl)N1CCC(CN2CCCCC2)CC1	inactive
CCOC(=O)c1c(SCC(=O)Nc2cccc(C)c2C)nc(=O)[nH]c1C	inactive
C/C=C/NNC(=O)Cc1ccc(OC)cc1	inactive
Cc1ccsc1-c1cc(C(=O)O)c2c(ccc3ccccc32)n1	inactive

Structure (SMILES)	Potency
COc1cccc(-c2nn(-c3ccccc3)cc2/C=C(\C#N)C(=O)NCCCn2ccnc2)c1	inactive
Cc1ccccc1NC(=O)CN1C(=O)N/C(=C\c2cccn2-c2cccc(C(=O)O)c2)C1=O	5.62 µM (active)
O=[N+]([O-])c1cc(-c2nc(-c3ccccc3)no2)ccc1NCc1ccco1	inactive
CCOc1ccc(-n2nc3ccc(NC(=O)c4ccc(OC)c(Cl)c4)cc3n2)cc1	inactive
Cc1ccc(-c2nn3c(=O)cc(CN4CCN(S(=O)(=O)c5ccc(Cl)cc5)CC4)nc3s2)cc1	inactive
COc1cc(N/C=C2\CC(=O)NC(C)=C2C#N)cc(OC)c1OC	10 µM (active)
CCOc1ccc(/C=C(\C#N)c2nc3ccccc3c(=O)[nH]2)cc1OC	inactive
Cc1cc(C=O)c(C)n1-c1ccc(NC2CCCCC2)c([N+](=O)[O-])c1	inactive
Cc1nnc(SCC(=O)Nc2ccc(S(=O)(=O)Nc3ccc(Cl)nn3)cc2)s1	28.2 µM (active)
C(=Nc1ccc(/C=C/c2ccnc3ccccc23)cc1)Nc1ccc(/C=C/c2ccnc3ccccc23)cc1	inactive
CC(C)n1cnc2c(NCc3ccccc3)cc(OCC3CCN(C)CC3)cc21	3.16 µM (active)
Cc1cc(-c2n[nH]c(=S)n2-c2ccc(C)c(C)c2)no1	inactive
CC(C)(C)OC(=O)N1CCC(c2c(C(=O)Nc3ccc4c(c3)OCO4)cnn2-c2ccccc2)CC1	inactive
O=C(O)c1ccc(N/N=C/c2ccc3ncccc3c2)cc1	inactive
CCc1nnc(NC(=O)c2ccc(S(=O)(=O)NC3CCCCC3)cc2)s1	inactive
CCOc1cc(-c2nnc(SCC(=O)NC3CCCCC3)nc2-c2ccc(OC)c(OCC)c2)ccc1OC	inactive
Cc1cc(C)c2nc(-c3ccco3)cc(C(=O)O)c2c1	11.2 µM (active)
CC(C)(C)OC(=O)N(Cc1ccco1)S(=O)(=O)c1ccccc1Br	inactive
O=S(=O)(NCc1ccco1)c1cnc(Cl)c(Cl)c1	inactive
O=C(COc1ccc(-n2cnnn2)cc1)Nc1ccccc1Cl	79.4 µM (active)
CCCS(=O)(=O)Nc1cccc(-c2cn3ccsc3n2)c1	inactive
O=C(CN1C(=O)COc2ccccc21)Nc1ccc(F)cc1	inactive
O=C(NCCCO)C(=O)Nc1c2c(nn1-c1ccccc1)CSC2	inactive
CSc1n[nH]c(-c2ccco2)n1	inactive
CCC(C)(C)NC(=O)c1cc([N+](=O)[O-])ccc1N1CCCCC1	inactive
CCN(CC(=O)Nc1ccc(C)c(S(=O)(=O)N(C)C)c1)Cc1ccccc1	inactive

Structure (SMILES)	Potency
O=C(CSc1nc(=O)n2ccccc2n1)Nc1ccc2c(c1)OCCO2	inactive
COC1=C(N2CCOCC2)C(=O)c2ccccc2C1=O	14.1 µM (active)
Oc1c(CN2CCOCC2)ccc(CN2CCOCC2)c1O	10 µM (active)
CCCNC(=O)C(CC)n1nc(CC)n2c(cc3oc(C)cc32)c1=O (stereo unspecified)	inactive
C=CCn1c(SCC(=O)NCC2CCCO2)nc2sc(C)c(C)c2c1=O (stereo unspecified)	inactive
COc1ccccc1N1CCN(c2ncnc3onc(-c4cccc(Cl)c4)c23)CC1	inactive
COc1cc(CCC(=O)OCC(=O)Nc2cccc(S(N)(=O)=O)c2)cc(OC)c1OC	inactive
C=CCc1c(C)nc2cc(-c3ccccc3)[nH]n2c1=O	inactive
Cc1ccccc1NC(=O)Cn1c(=O)n(CCc2ccccc2)c(=O)c2ccccc21	inactive
COc1ccc(NC(=O)c2ccc3oc(=O)c(S(=O)(=O)c4ccc(F)cc4)cc3c2)c(OC)c1	inactive
CC(=O)Nc1ccc(S(=O)(=O)Nc2ccc(-c3ccc4nnc(C)n4n3)cc2)cc1	inactive
COc1cc(NC(=O)c2nc3ccccc3nc2C)cc(OC)c1OC	inactive
Cc1ccc(CCNC(=O)c2ccc(CNS(=O)(=O)c3ccc(C)cc3)cc2)cc1	inactive
CCCCc1nn2c(=O)cc(COC(=O)c3cccc(NC(=O)COc4ccccc4)c3)nc2s1	inactive
CN1CCN(C(=O)c2ccc(NS(=O)(=O)c3ccccc3)cc2)CC1	inactive
CN(C(=O)CN1C(=O)/C(=C/c2ccc(Cl)cc2)SC1=S)C1CCS(=O)(=O)C1 (stereo unspecified)	inactive
CC(=O)c1ccc(NC(=O)c2nc3nc(C)cc(C(F)F)n3n2)cc1	inactive
CC1CCC2(CC1)N=C(c1ccccc1)C(=O)N2CC(=O)Nc1ccc(F)c(Cl)c1 (stereo unspecified)	inactive
COC(=O)c1ccc(NC(=O)c2cnn(-c3ccc(Cl)cc3)c2C2CCN(C(=O)OC(C)(C)C)CC2)cc1	89.1 µM (active)
CC(=O)Oc1cccc(N2C(=O)CC(Nc3ccc(N4CCOCC4)cc3)C2=O)c1 (stereo unspecified)	20 µM (active)
O=c1nc2s/c(=C\c3ccco3)c(=O)n2nc1Cc1ccccc1	7.94 µM (active)
CCOc1ccccc1N(CC)C(=O)Nc1cn(C)c(=O)c2ccccc12	inactive
O=C1CCC[C@@H]2C[C@@]3(C[C@@H]4CCN1[C@H]24)Nc1ccccc1NC3=NCc1ccccc1	inactive

Source: PubChem BioAssay AID588590 (National Center for Advancing Translational Sciences (NCATS), 2011)
